Shown are actives, neighbours in structure and some others; about 21% of the full set was active somewhere.
Cycloheximide cs: affects cycloheximide protein synthesis inhibition readout, counter-screen; cell reporter, cycloheximide protein synthesis inhibition counterscreen; max response, %; 12% of 300,000 active; in the data active means max response mostly above about 13%, no sharp cut-off; inactive means mostly below about 14%; further: read at 38.3 µM for the half of the compounds with a filed dose; 0% is about no effect
Shiga inhibitor: inhibitors of Shiga toxin in Vero cells | Vero cells, Shiga toxin protein synthesis inhibition reporter | inhibition, % at 38.7 µM | 9.2% of 290,000 active | AID 2315; in the data active means inhibition mostly above about 28%, no sharp cut-off; inactive means mostly below about 43%; further: 0% is about no effect
SARS PLP yeast: blocks SARS-CoV papain-like protease in a yeast assay | S. cerevisiae expressing SARS-CoV PLpro, growth rescue | Potency, µM (doses to about 32.9 µM), for inactives: at the highest dose activity, positive = growth rescue, actives largely listed as activators | 0.19% of 330,000 active | AID 485353; calls by dose curve; further: potency means the concentration at half of the fitted maximal effect; 0% is about no effect; nearly all actives have a fitted effect of over 55% in size
Pf growth 96h: P. falciparum growth inhibition at 96 hour, primary screen for plastid delayed-death inhibitors. P. falciparum luciferase reporter growth, 96 h. Potency, µM (titrated, usually from 28.7 µM), for inactives: at the highest dose activity change, negative = inhibition, actives largely listed as inhibitors. 6.9% of 320,000 active; further: potency means the concentration at half of the fitted maximal effect; on the % scale 0 is the no-effect control and ±100 the full control effect
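P. falciparum expressing integrated firefly luciferase grown in erythrocytes (2% hematocrit, 0.05% parasitemia final) with compounds for 96 hours at 37 C, 5% CO2. Growth inhibition read as loss of luminescence after adding luciferase detection reagent.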
Pf growth 48h: inhibits P. falciparum growth in the first generation, 48 h; P. falciparum luciferase growth in erythrocytes, 48 h; Potency, µM (titrated, usually from 28.7 µM), for the others: top-dose activity change, negative = inhibition, usual class: inhibitors; 5.9% of 310,000 active; AID 504832; further: potency means the concentration at half of the fitted maximal effect; on the % scale 0 is the no-effect control and ±100 the full control effect
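First compound was added to culture medium, then infected red cells at 0.1% parasitemia and 2% hematocrit (final). After incubation at 37 C under 5% CO2, luciferase detection reagent was dispensed and light output recorded.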
NS1 function inh: blocks influenza NS1 protein function | Potency, µM (top dose mostly 46.1 µM), for the others: at the top dose activity, positive = more growth | 0.4% of 270,000 active | AID 2326; calls by dose curve; further: potency means the concentration at half of the fitted maximal effect; actives are rising curves; nearly all actives have a fitted effect of over 50% in size
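Recovery from NS1-induced slow growth read by OD600 in budding yeast switched to galactose assay medium (pH 6.0, -URA) at 1:100 dilution. Compound 23 nl per well; the matching strain lacking NS1 serves as control.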
The depositor's hits bear a star; i = inactive; u = inconclusive; x = no result shown; [ ] = another dose, or the depositor's remark. Unless noted, the call rests on the fitted dose curve; in most records, active means well fitted inhibition curve with a large enough effect; inconclusive means small, poorly fitted or top-dose-only effect, or another doubt; inactive means no such curve, though single readings can be large or run the other way.

SMILES	Cycloheximide cs	Shiga inhibitor	SARS PLP yeast	Pf growth 96h	Pf growth 48h	NS1 function inh
Cc1[nH]n(-c2cccc(Cl)c2)c(=O)c1C=NC12CN3CN(CN(C3)C1)C2	-1.3	-3.5	-12.9%	42.4%	0.0%	8.1%
Cc1[nH]n(C(N)=S)c(=O)c1N=Nc1ccc2ccccc2c1	45.5*	92.5*	-20.3%	4.65µM*	28.1%	x
COCCn1c(C)cc(C(=O)CSc2nncn2-c2ccccc2)c1C	11.8	26.1	2.1%	0.0%	-6.0%	3.6%
Cc1ccc(C)c(S(=O)(=O)N2CCN(C(=O)[C@H](Cc3ccccc3)NC(=O)c3ccco3)CC2)c1	x	x	-1.0%	x	x	x
Oc1cc2c(cc1CN1CCN(c3ccccc3)CC1)CCC2	-2.3	14.2	2.2%	2.62µM*	1.65µM*	-4.3%
Cc1nc2c(C)cccc2c(SC(=N)N)c1CC=C(Cl)Cl	0.9	1.6	-0.4%	-1.1%	-0.7%	-1.5%
O=c1cc(N=Nc2ccc(O)cc2)[nH]c(=O)[nH]1	x	x	x	x	x	0.0%
Cc1ccccc1C(=O)NNC(=S)Nc1cccc(C(F)(F)F)c1	27.7*	27.3	20.4%	u	13.2%	-0.6%
Cc1ccc(OCC(=O)N/N=C\c2cccn2C)c([N+](=O)[O-])c1	31.7*	42.0*	-1.4%	-21.1%	8.9%	4.7%
Cc1ccccc1NC(=O)c1ccc(NC(=O)c2ccco2)cc1	27.1*	39.1	-14.4%	x	26.7%	-1.4%
O=C(CN1C(=O)c2ccccc2C1=O)Nc1ccc(-c2nc3ccccc3o2)cc1	11.4	14.4	-0.8%	71.0%	25.2%	-16.9%
C#Cc1ccc(CN2CCC(Oc3cc(C(=O)NC4CC4)ccc3OC)CC2)cc1	0.7	-4.8	2.0%	-0.7%	13.1µM*	2.7%
CCOC(=O)c1cnc(-n2nc(C)cc2C)nc1Nc1ccc(O)cc1	3.8	-3.9	-1.1%	2.62µM*	u	3.5%
Cc1nc(-c2ccncc2)sc1C(=O)Nc1ccc(Br)cc1	-3.2	0.6	0.8%	3.2%	u	-1.4%
C=CCC1(N(C(C)=O)c2ccccc2)CCCCC1	-4.0	35.7	0.6%	u	4.1%	-6.6%
Cc1c(Cl)cccc1NC(=S)NC1CCCC1	-2.8	8.2	x	u	u	-13.2%
COc1cc(N2CCOCC2)ccc1/C=C1\C(=O)NC(=O)N(C2CCCCC2)C1=O	-1.8	2.3	3.0%	-7.4%	u	5.1%
Cc1ccc(S(=O)(=O)c2nc(-c3ccccc3F)oc2N2CC(C)OC(C)C2)cc1 (configuration not stated)	-0.3	-11.1	-3.5%	u	-20.7%	3.3%
Cc1ccc[n+](CC(=O)c2ccccc2)c1	4.1	15.3	2.1%	-10.3%	18.3%	17.6%
COc1ccc(/C=C2\N=C(SC)N(c3ccccc3OC)C2=O)cc1	25.1*	32.9	-8.3%	u	u	x
COc1ccccc1OCC(=O)NCC1CCCN(C(=O)c2ccccc2C(C)=O)C1 (configuration not stated)	-1.2	5.2	3.0%	16.5µM*	6.5%	-4.1%
NC(=O)Nc1ccc(C(=O)OCC(=O)N2CCc3ccccc3C2)cc1	x	x	0.7%	u	-29.4%	x
Cc1ccc(F)cc1CNC(=O)C1CCC(=O)N(CCc2ccccc2)C1 (configuration not stated)	9.1	12.5	-1.3%	47.3%	16.9%	-11.1%
COc1ccc(OC)c(C2C(C(=O)O)c3ccccc3C(=O)N2C)c1 (configuration not stated)	-5.0	21.5	-3.6%	8.5%	0.3%	5.0%
O=C(NCC1CCCO1)c1ccc(/C=N/O)nc1 (configuration not stated)	-3.5	-9.6	-14.9%	14.7µM*	0.2%	0.4%
SMILES	Cycloheximide cs	Shiga inhibitor	SARS PLP yeast	Pf growth 96h	Pf growth 48h	NS1 function inh
CC(=O)NCCc1nc2ccccc2[nH]1	0.1	-3.3	5.4%	1.7%	13.8%	-5.5%
CNC(=S)Nc1ccc(-c2nc3ccc(C)cc3s2)cc1	30.1*	95.1*	-0.9%	i	i	10.4%
Cc1ccc(NC(=O)Nc2ccc3c(c2)N(C)C(=O)CS3)nc1	-1.4	42.6	-5.1%	u	u	11.2%
C=CCn1c(SCC(=O)Nc2cccc(OC)c2)nnc1-c1cccnc1	19.0*	-47.8	0.4%	u	-0.2%	-11.9%
O=C(Nc1ccccc1-c1ccccc1)c1ccc(NC(=O)c2ccco2)cc1	-1.3	-14.5	-12.1%	x	11.7µM*	-54.1%
O=C(NNC(=O)c1ccc2ccccc2n1)c1ccc(O)cc1	x	x	4.1%	u	u	x
O=C(N1CCN(c2ccccc2)CC1)C12CC3CC(CC(C3)C1)C2	-1.9	6.7	-31.9%	u	u	-5.4%
O=C(Nc1ccc2c(c1)OCO2)Nc1ccccn1	54.8*	99.2*	-0.2%	0.0%	i	x
O=C(NCCN1C(=O)C2C3C=CC(C3)C2C1=O)Nc1ccccc1O (configuration not stated)	6.9	15.3	-6.3%	9.28µM*	x	6.5%
N=c1c(C(=O)NCc2ccc(F)cc2)cc2c(=O)n3ccccc3nc2n1CCCN1CCOCC1	-6.7	-13.2	u	2.62µM*	1.65µM*	2.1%
COc1nc(-c2ccccc2)ccc1-c1noc(-c2cccnc2)n1	8.7*	3.3	14.2%	-0.2%	0.0%	-9.7%
CCc1nc2sc3ccccc3c(=O)c2c(=O)n1CCOC	-1.6	-8.9	3.6%	0.3%	3.8%	-5.5%
NC(=O)COn1c(SCC(N)=O)nc2ccccc2c1=O	10.7	-6.5	0.4%	0.2%	16.3%	4.3%
CCn1c(N2CCN(C(=O)C34CC5CC(CC(C5)C3)C4)CC2)nc2ccccc21	-1.5	-1.6	-1.8%	x	13.1µM*	-28.7%
Cn1c(C2=C(O)CN(c3ccccc3)C2=N)nc2ccccc21	8.3	-5.8	2.0%	1.3%	1.8%	x
COCCn1c(C)cc(C(=O)CSc2ccc(NC(C)=O)cc2)c1C	47.0*	104.9*	-2.8%	101.6%	91.9%	-18.3%
NSc1nc(N)c2nc(-c3ccccc3)c(-c3ccccc3)nc2n1	-2.2	-11.0	0.3%	u	-6.5%	18.6%
O=C(NNc1nc2c(F)cccc2s1)c1ccccc1	17.4	25.5	-0.2%	68.5%	u	x
O=S(=O)(NCc1ccc(F)cc1)c1ccc(-n2cccn2)cc1	9.5	4.7	-1.0%	u	-6.1%	7.5%
CCCc1nnc(NC(=O)NCCN2C(=O)C3C4C=CC(C4)C3C2=O)s1 (configuration not stated)	9.7	-13.5	24.4%	14.7%	-0.1%	5.1%
O=C(NCC1COc2ccccc2O1)c1ccc(Cl)cc1 (configuration not stated)	16.1*	38.7	-8.1%	-13.2%	160.9%	-171.9%
